hcDAF12 agonist – activators of H. contortus DAF-12 nuclear receptor. HEK293 hcDAF-12 lit1-tk-luc reporter, luminescence; 0% DMSO, 100% Δ7-dafachronic acid. activation, % at 6.8 µM. 370,000 compounds, 1.4% hits. AID 652067;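 active = activation above the mean of all tested compounds plus 3 SD, cut at about 5.5% in these data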
DAX1 inh-1 – DAX1 (NR0B1) inhibition, primary screen; HEK293T StAR-luciferase reporter, SF-1/DAX-1 repression relief; inhibition, % at 6.8 µM; 370,000 compounds, 1.1% hits; AID 652010;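 active = inhibition above the mean over all tested compounds plus 3 SD, cut at about 3.6% in these data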;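 also: higher inhibition means more luminescence from relief of DAX-1 repression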
AHR activator – activators of human aryl hydrocarbon receptor | P35869 | AHR-responsive luciferase reporter cells, luminescence | activation, % at 5 µM | 320,000 compounds, 2.5% hits | AID 2796; in the data active = activation above about 47%
hgDAF-12 ag – activates the H. glycines DAF-12 receptor ligand-binding domain. HEK293 GAL4-hgDAF12 UAS-luciferase reporter, agonist luminescence; normalized to butyrate control. activation, % at 6.8 µM. 370,000 compounds, 1.8% hits. AID 687014;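 active = activation above a cutoff set at the mean of all screened compounds plus 3 SD, cut at about 10% in these data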
ssDAF12 agonist – activates DAF-12 receptor from parasite S. stercoralis; HEK293 ssDAF-12/GRIP1 lit1-tk-luc reporter, luminescence; % of 3 µM dafachronic acid response; activation, % at 6.8 µM; 370,000 compounds, 1% hits;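 active = activation above the mean over all tested compounds plus 3 SD, cut at about 0.9% in these data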
DAX1 inh-2 – inhibitors of human orphan nuclear receptor DAX1 (NR0B1) | P51843 | HEK293 Gal4-DAX1 luciferase reporter, luminescence | 340,000 compounds, 0.99% hits | AID 504766 | inhibition, % at 6.75 µM;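 active = inhibition above the mean over all tested compounds plus 3 SD, cut at about 4.2% in these data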;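 also: inhibition shows as a rise in luminescence from relieved DAX1 repression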
Target sequence (P51843 207-470 limits assumed): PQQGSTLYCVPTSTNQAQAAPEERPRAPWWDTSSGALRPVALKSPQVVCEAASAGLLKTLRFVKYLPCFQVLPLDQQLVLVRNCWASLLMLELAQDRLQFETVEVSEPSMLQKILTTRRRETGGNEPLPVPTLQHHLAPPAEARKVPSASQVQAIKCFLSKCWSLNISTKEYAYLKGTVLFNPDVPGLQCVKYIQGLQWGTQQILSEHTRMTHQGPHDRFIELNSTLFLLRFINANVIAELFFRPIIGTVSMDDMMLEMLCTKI
Of the large screens only hits and unclear results are named; the others gave an inactive call. In the library only some 5.7% were active in any assay of this set; here they are far more common.

O=C1Nc2ccccc2N=C(c2ccccc2)c2ccccc21	none (no result: DAX1 inh-2)
Cc1ccc2nc(SCC(=O)NC(=O)NCc3ccco3)[nH]c2c1	AHR activator 61.2
CCOC(=O)C1(CCOc2ccccc2)CCN(Cc2ccc3c(c2)OCCO3)CC1	none
Cc1ccc(Nc2nc(-c3sc(N)nc3C)cs2)cc1	hcDAF12 agonist 5.8 (no result: AHR activator)
Cc1cccc(NC(=O)CCS(=O)(=O)c2cccc3nonc23)c1C	none
CCC1(c2ccc(F)cc2)NC(=O)N(CC(=O)N2CCc3ccccc32)C1=O (configuration not stated)	none
COCCCn1c(=O)c2ccccc2n(CC(=O)Nc2ccc3c(c2)OCCO3)c1=O	none
C(=C\c1cc(/C=C/c2ccccc2)ncn1)/c1ccccc1	DAX1 inh-2 5.0
C/C(=N\N1C(=O)c2ccccc2NC1c1ccco1)c1ccccc1O (configuration not stated)	DAX1 inh-2 6.1
CSc1nnc(CCCCCNC(=O)OC(C)(C)C)o1	none
O=C(NCCN1C(=O)C2C3C=CC(C3)C2C1=O)NCc1ccccc1 (configuration not stated)	none
CCCCNC(=O)C(NC(=O)c1ccc(C(F)(F)F)cc1)C(=O)c1ccccc1 (configuration not stated)	ssDAF12 agonist 2.4 (no result: AHR activator, DAX1 inh-2)
Cc1noc(C)c1CSc1ccccc1C(=O)N(C)CC(=O)Nc1cccc(F)c1	none
CC1(C)COC(/C=C/c2ccc([N+](=O)[O-])cc2)=N1	AHR activator 50
CC1CCCCN1Cc1c(O)ccc2c(=O)c(-c3ccc(Cl)cc3)coc12 (configuration not stated)	hcDAF12 agonist 5.8
CCOc1ccc2nc(SCC3CC3(Cl)Cl)[nH]c2c1 (configuration not stated)	hgDAF-12 ag 11.6, DAX1 inh-2 5.1
COCCOC(=O)c1[nH]c2c(c1C)C(=O)CC(c1ccco1)C2 (configuration not stated)	AHR activator 56
C/C(CC(=O)Nc1ccc(N(C)C)cc1)=N\NC(=O)c1ccccn1	none
O=C(NCc1ccc(/C=c2\sc3n(c2=O)CCN=3)o1)C(=O)Nc1ccccc1	none (no result: hcDAF12 agonist, DAX1 inh-1, hgDAF-12 ag, ssDAF12 agonist, DAX1 inh-2)
Clc1ccc(SCc2cn3ccsc3n2)cc1	hgDAF-12 ag 11
Cc1ccc(NS(=O)(=O)c2ccc(-c3coc(C)n3)cc2)c(Br)c1	none
CN(C(=O)c1cccc(NC(=O)Cc2ccc(NC(=O)C3CCCN(C(=O)c4ccccc4)C3)cc2)c1)C1CC1 (configuration not stated)	none (no result: AHR activator, DAX1 inh-2)
CNC(=O)c1ccsc1NC(=O)c1ccc(Cl)s1	AHR activator 66
Cc1cc(C)n2nc(-c3ccco3)nc2n1	none
CCN(CC)S(=O)(=O)c1ccc2c(c1)nc(-c1ccccn1)n2C	hcDAF12 agonist 6.2
Cc1ccc(Nc2nnc(SCC(=O)Nc3ccccc3[N+](=O)[O-])s2)cc1	none
O=C(c1cc(-c2ccccc2O)on1)N1CCc2ccccc2C1	none
O=[N+]([O-])c1ccccc1NCc1c(O)ccc2ccccc12	hcDAF12 agonist 6.3, ssDAF12 agonist 1.6
COc1ccc(OCCN2C(=O)c3ccccc3C2=O)cc1	none
COc1ccccc1-c1ccc(Nc2cccc(C(C)=O)c2)nn1	none
O=[N+]([O-])c1ccc(C2CC(c3ccccc3)=Nc3ccccc3S2)cc1 (configuration not stated)	none
O=C(NCc1csc(-c2cccs2)n1)c1ccccc1	none
COc1ccc2oc(C(=O)CCC(=O)O)c(N)c2c1	none
Nc1c(Cl)cc(C2=NCCn3c2c2ccc(C(F)(F)F)cc2[n+]3[O-])cc1Cl	AHR activator 54.5
CC(=O)Nc1cc2c(cc1Br)-c1ccccc1C2	hcDAF12 agonist 6.2, hgDAF-12 ag 11 (no result: AHR activator)
CN(C)N1C(N)=C(C#N)C(c2cccs2)C2=C1CC(C)(C)CC2=O (configuration not stated)	ssDAF12 agonist 2.0 (no result: DAX1 inh-2)
Cc1ccccc1-n1c(SC(C)C(=O)NCC2CCCO2)nnc1-c1ccncc1 (configuration not stated)	none (no result: AHR activator)
O=C(Nc1nc(-c2ccccc2)cs1)Nc1ccc(F)cc1F	DAX1 inh-2 4.7
COc1cccc(CNC(=O)CCNS(=O)(=O)c2cccc3nsnc23)c1	DAX1 inh-2 8.6
Cc1cc(=O)[nH]c(=S)n1-c1ccccc1	ssDAF12 agonist 0.9
O=C(N/N=C/c1c[nH]c2ccccc12)C1CC1(c1ccccc1)c1ccccc1 (configuration not stated)	none
COc1ccc(CNC(=O)[C@@H](Cc2ccccc2)NC(=O)[C@H]2O[C@@H](n3ccc(=O)[nH]c3=O)[C@H](O)[C@@H]2O)cc1	none (no result: AHR activator, DAX1 inh-2)
COc1ccc(N(C)C(=O)c2sc(Cl)nc2C)cc1	none
COC(=O)CC1(c2ccc(OC)cc2)C(=O)c2ccccc2C1=O	DAX1 inh-2 7.1
O=C(O)c1cccc(N=NN2CCOCC2)c1	DAX1 inh-1 3.7 (no result: DAX1 inh-2)
CS(=O)(=O)c1nsc2nc(=O)c(/C=C3\C=Nc4ccccc43)c(N)n12	ssDAF12 agonist 1.0
O=c1ccnc2n1COCS2	DAX1 inh-2 6.1
CCC1(c2ccc(Cl)cc2)NC(=S)N(c2ccc(C)cc2)N1 (configuration not stated)	hcDAF12 agonist 6.2, hgDAF-12 ag 11.1
CN(C)CC(O)COC(c1ccc(Cl)cc1)c1ccc(Cl)cc1 (configuration not stated)	DAX1 inh-2 4.3
NNC(=O)c1sc(-c2ccc(Cl)cc2)cc1N	AHR activator 48
CC1CCc2sc(C(=O)NN)cc2C1 (configuration not stated)	none
Cc1cc(O)cc(O[C@H]2OC(CO)[C@H](O)[C@@H](O)[C@H]2O)c1 (some centres not stated)	none
O=C(CCn1nc(-c2ccc(Cl)cc2)ccc1=O)N1CCN(c2ccc(F)cc2)CC1	none
COc1cccc(-c2ccc(SCc3ccccn3)nn2)c1	hgDAF-12 ag 12
Oc1ccc(/C=N/Nc2cc(N3CCCC3)nc(N3CCCC3)n2)cc1	none
Cc1ccc(SCc2cc(=O)n(C)[nH]2)cc1	none
Cc1ccc2cc3c(nc2c1)N(c1ccccc1)CC3	AHR activator 66.5
COc1ccccc1CCNC(=O)c1ccc(Br)s1	none
O=C(c1cccs1)N1C[C@@H](n2cc(C3CC3)nn2)[C@H](O)C[C@@H]1c1ccccc1	none (no result: AHR activator)
Cn1c2ccccc2c2nnc(SCC(N)=O)nc21	ssDAF12 agonist 0.9

Screens from PubChem.
